Common to all, as to assay: DAPPL (digital affinity profiling via proximity ligation, sequencing); 10 mM Tris-HCl pH 7.5, 50 mM NaCl, 1 mM DTT, 4% glycerol, room temperature, 30 min; GST-TFs on glutathione beads, 16-mer random dsDNA library, 0.1% formaldehyde crosslink after washing; high values mean tight binding
Common to all, as to conditions: protein: recombinant; tags: N-terminal GST; dsDNA, one strand shown

The target of one assay is T1, ETV2 (Homo sapiens, UniProt O00321 1-342).
T1 sequence: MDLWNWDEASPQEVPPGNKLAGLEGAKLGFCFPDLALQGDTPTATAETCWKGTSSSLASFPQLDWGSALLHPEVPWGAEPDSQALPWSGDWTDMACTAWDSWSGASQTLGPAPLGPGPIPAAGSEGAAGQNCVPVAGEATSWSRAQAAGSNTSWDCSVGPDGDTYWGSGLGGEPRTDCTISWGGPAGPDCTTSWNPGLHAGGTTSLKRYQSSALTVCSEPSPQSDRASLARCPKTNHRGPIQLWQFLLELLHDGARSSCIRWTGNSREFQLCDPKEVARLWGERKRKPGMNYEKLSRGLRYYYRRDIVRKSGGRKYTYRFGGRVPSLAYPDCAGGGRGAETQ
A digest of the protocol: (§1)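 A tag-only sample was pooled with DNA-barcoded human transcription factors that had been expressed in yeast as GST fusions and captured on glutathione beads. The pools were incubated for 30 min at room temperature with 200 nmole of a random double-stranded 16-mer DNA library in Tris/NaCl/DTT/glycerol buffer, then washed, crosslinked with 0.1% formaldehyde, proximity-ligated (BsaI/T4 ligase, 1 h, 37 °C), PCR-amplified and sequenced on an Illumina NextSeq500. Binding signal is each hexamer's read frequency for a factor divided by its frequency for the tag-only sample.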

In the next assay the target is T2, ELF3 (Homo sapiens, UniProt P78545 1-371).
T2 sequence: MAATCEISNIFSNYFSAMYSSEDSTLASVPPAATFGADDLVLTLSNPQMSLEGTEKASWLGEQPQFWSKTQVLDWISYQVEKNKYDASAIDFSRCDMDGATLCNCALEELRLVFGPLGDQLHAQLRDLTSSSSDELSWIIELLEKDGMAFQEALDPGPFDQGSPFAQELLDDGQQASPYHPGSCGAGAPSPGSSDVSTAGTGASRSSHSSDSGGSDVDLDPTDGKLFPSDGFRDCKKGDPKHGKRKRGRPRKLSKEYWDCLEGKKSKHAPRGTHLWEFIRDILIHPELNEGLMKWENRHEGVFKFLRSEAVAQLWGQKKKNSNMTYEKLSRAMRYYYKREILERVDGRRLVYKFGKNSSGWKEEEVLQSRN
A digest of the protocol:
as §1

Another assay addresses T3, SPDEF (Homo sapiens, UniProt O95238 1-335).
T3 sequence: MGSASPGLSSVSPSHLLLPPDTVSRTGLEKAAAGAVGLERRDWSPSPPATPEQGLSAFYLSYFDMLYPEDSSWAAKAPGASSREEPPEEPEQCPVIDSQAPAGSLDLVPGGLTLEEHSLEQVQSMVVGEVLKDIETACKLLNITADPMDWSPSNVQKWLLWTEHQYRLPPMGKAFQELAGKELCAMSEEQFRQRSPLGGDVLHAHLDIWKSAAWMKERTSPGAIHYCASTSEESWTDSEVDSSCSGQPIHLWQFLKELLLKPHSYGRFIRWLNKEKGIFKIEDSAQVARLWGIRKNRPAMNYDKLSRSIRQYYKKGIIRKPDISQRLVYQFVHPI
A digest of the protocol: as §1

In a further assay the target is T4, ETV7 (Homo sapiens, UniProt Q9Y603 1-341).
T4 sequence: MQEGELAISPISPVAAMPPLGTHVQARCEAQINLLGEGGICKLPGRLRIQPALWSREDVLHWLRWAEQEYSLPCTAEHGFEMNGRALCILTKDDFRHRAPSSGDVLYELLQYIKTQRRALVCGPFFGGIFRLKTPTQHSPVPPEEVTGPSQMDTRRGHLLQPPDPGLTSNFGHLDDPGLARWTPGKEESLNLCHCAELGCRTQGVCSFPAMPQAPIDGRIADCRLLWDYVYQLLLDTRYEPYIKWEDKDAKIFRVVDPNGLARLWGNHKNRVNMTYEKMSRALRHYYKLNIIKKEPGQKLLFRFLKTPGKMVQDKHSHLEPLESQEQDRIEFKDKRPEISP
A digest of the protocol:
as §1

Another assay has as its target T5, ELK4 (Homo sapiens, UniProt P28324-2 1-405).
T5 sequence: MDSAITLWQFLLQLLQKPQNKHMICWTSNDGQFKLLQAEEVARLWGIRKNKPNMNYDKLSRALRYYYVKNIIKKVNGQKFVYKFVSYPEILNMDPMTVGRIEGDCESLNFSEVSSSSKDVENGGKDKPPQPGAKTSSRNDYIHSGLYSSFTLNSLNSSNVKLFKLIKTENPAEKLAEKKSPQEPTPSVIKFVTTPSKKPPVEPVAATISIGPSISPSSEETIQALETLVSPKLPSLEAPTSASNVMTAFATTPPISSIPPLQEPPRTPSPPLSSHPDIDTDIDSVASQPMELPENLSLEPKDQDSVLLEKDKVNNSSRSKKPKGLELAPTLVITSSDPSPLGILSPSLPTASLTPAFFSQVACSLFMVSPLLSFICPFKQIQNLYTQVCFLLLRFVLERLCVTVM
A digest of the protocol: as §1

The next assay concerns the target CRX (Homo sapiens, UniProt O43186 1-299). A digest of the protocol:
as §1

CRX, sequence (O43186 whole entry): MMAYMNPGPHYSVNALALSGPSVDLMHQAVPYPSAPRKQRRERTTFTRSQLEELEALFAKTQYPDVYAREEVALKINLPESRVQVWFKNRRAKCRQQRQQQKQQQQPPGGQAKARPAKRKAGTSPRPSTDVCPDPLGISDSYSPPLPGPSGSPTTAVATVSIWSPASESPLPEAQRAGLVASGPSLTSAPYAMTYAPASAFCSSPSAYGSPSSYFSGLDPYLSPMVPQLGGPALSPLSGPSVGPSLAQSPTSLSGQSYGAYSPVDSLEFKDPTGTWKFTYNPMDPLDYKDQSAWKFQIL

AGTGTC: the binding signal is 1.02 fold enrichment (6-mer frequency, TF over GST control) with ETV2; 1.11 fold enrichment (6-mer frequency, TF over GST control) with ELF3; 1.05 fold enrichment (6-mer frequency, TF over GST control) in the assay with SPDEF; 1.16 fold enrichment (6-mer frequency, TF over GST control) with ETV7.
Regarding CACGGA, the binding signal with ELK4 is 1.05 fold enrichment (6-mer frequency, TF over GST control); with ELF3, 1.09 fold enrichment (6-mer frequency, TF over GST control); with SPDEF, 1.25 fold enrichment (6-mer frequency, TF over GST control).
Regarding TCGTCA, the binding signal in the assay with ETV2 was 1.02 fold enrichment (6-mer frequency, TF over GST control); in the assay with SPDEF it was 1.06 fold enrichment (6-mer frequency, TF over GST control).
For the sequence TCGCTG, the binding signal with ELK4 is 1.15 fold enrichment (6-mer frequency, TF over GST control); with ELF3, 1.12 fold enrichment (6-mer frequency, TF over GST control); in the assay with ETV7 it was 1.06 fold enrichment (6-mer frequency, TF over GST control).
Consider GGACTC, for which the binding signal was 1.04 fold enrichment (6-mer frequency, TF over GST control) with ELK4 and 1.01 fold enrichment (6-mer frequency, TF over GST control) with ETV2.
With GGCTCG, the binding signal was 1.11 fold enrichment (6-mer frequency, TF over GST control) with ELK4 and 1 fold enrichment (6-mer frequency, TF over GST control) with ELF3.
As to ACGATG, the binding signal with ETV2 was 1.14 fold enrichment (6-mer frequency, TF over GST control); with ELF3, 1.17 fold enrichment (6-mer frequency, TF over GST control); with SPDEF, 1.14 fold enrichment (6-mer frequency, TF over GST control); in the assay with ETV7 it was 1.2 fold enrichment (6-mer frequency, TF over GST control).
For TGTGGT, the binding signal in the assay with ELK4 is 1.03 fold enrichment (6-mer frequency, TF over GST control); with ETV2, 1.07 fold enrichment (6-mer frequency, TF over GST control); in the assay with ELF3, 1.2 fold enrichment (6-mer frequency, TF over GST control); with SPDEF, 1.07 fold enrichment (6-mer frequency, TF over GST control); with ETV7 it was 1.11 fold enrichment (6-mer frequency, TF over GST control).
Turning to AAACCG, the binding signal is 1.03 fold enrichment (6-mer frequency, TF over GST control) with ETV2; 1.07 fold enrichment (6-mer frequency, TF over GST control) with ELF3; 1.11 fold enrichment (6-mer frequency, TF over GST control) with SPDEF; 1.04 fold enrichment (6-mer frequency, TF over GST control) with ETV7.
Consider ATACCG, for which the binding signal is 1.04 fold enrichment (6-mer frequency, TF over GST control) in the assay with ELK4; 1.07 fold enrichment (6-mer frequency, TF over GST control) with ETV2; 1.2 fold enrichment (6-mer frequency, TF over GST control) in the assay with ELF3; 1.19 fold enrichment (6-mer frequency, TF over GST control) with SPDEF; 1.04 fold enrichment (6-mer frequency, TF over GST control) in the assay with ETV7.
Consider TGTGGC, for which the binding signal in the assay with ELK4 was 1.16 fold enrichment (6-mer frequency, TF over GST control); in the assay with ETV2 it was 1.23 fold enrichment (6-mer frequency, TF over GST control); with ELF3, 1.02 fold enrichment (6-mer frequency, TF over GST control); with ETV7, 1.01 fold enrichment (6-mer frequency, TF over GST control).
Consider GTACGC, for which the binding signal in the assay with ELF3 was 1.17 fold enrichment (6-mer frequency, TF over GST control); in the assay with ETV7 it was 1.09 fold enrichment (6-mer frequency, TF over GST control).
As for CGCGAC, the binding signal is 1.14 fold enrichment (6-mer frequency, TF over GST control) with ELK4; 1.34 fold enrichment (6-mer frequency, TF over GST control) with ETV2; 1.05 fold enrichment (6-mer frequency, TF over GST control) with ELF3; 1.08 fold enrichment (6-mer frequency, TF over GST control) in the assay with SPDEF.
As to ACGGCA, the binding signal was 1.1 fold enrichment (6-mer frequency, TF over GST control) in the assay with ELF3 and 1.11 fold enrichment (6-mer frequency, TF over GST control) with SPDEF.
For CATACC, the binding signal in the assay with ETV2 is 1.16 fold enrichment (6-mer frequency, TF over GST control); in the assay with ELF3, 1 fold enrichment (6-mer frequency, TF over GST control); with SPDEF, 1.14 fold enrichment (6-mer frequency, TF over GST control); with ETV7 it was 1.03 fold enrichment (6-mer frequency, TF over GST control).
On to GCTTGT, for which the binding signal is 1.03 fold enrichment (6-mer frequency, TF over GST control) with ETV2; 1.09 fold enrichment (6-mer frequency, TF over GST control) with ELF3; 1.09 fold enrichment (6-mer frequency, TF over GST control) with ETV7.
In the case of GTAGTT, the binding signal with ELK4 is 1.1 fold enrichment (6-mer frequency, TF over GST control); in the assay with ETV2, 1.04 fold enrichment (6-mer frequency, TF over GST control); with ELF3, 1.09 fold enrichment (6-mer frequency, TF over GST control); with SPDEF, 1.05 fold enrichment (6-mer frequency, TF over GST control); with ETV7, 1.03 fold enrichment (6-mer frequency, TF over GST control).
For the sequence ACCATT, the binding signal was 1.15 fold enrichment (6-mer frequency, TF over GST control) with ELK4; 1.26 fold enrichment (6-mer frequency, TF over GST control) with ETV2; 1.17 fold enrichment (6-mer frequency, TF over GST control) in the assay with ELF3; 1 fold enrichment (6-mer frequency, TF over GST control) with SPDEF; 1.11 fold enrichment (6-mer frequency, TF over GST control) with ETV7.
On to ATTGGC, for which the binding signal was 1.06 fold enrichment (6-mer frequency, TF over GST control) in the assay with ELK4; 1.1 fold enrichment (6-mer frequency, TF over GST control) with ETV2; 1.24 fold enrichment (6-mer frequency, TF over GST control) with ELF3; 1.07 fold enrichment (6-mer frequency, TF over GST control) in the assay with CRX; 1.12 fold enrichment (6-mer frequency, TF over GST control) with SPDEF; 1.04 fold enrichment (6-mer frequency, TF over GST control) with ETV7.
With GCAACC, the binding signal with SPDEF was 1.13 fold enrichment (6-mer frequency, TF over GST control); in the assay with ETV7 it was 1.01 fold enrichment (6-mer frequency, TF over GST control).
For TACCCC, the binding signal was 1.19 fold enrichment (6-mer frequency, TF over GST control) with ELK4; 1.19 fold enrichment (6-mer frequency, TF over GST control) with ETV2; 1.04 fold enrichment (6-mer frequency, TF over GST control) in the assay with ELF3; 1.03 fold enrichment (6-mer frequency, TF over GST control) in the assay with CRX; 1.02 fold enrichment (6-mer frequency, TF over GST control) with SPDEF; 1.1 fold enrichment (6-mer frequency, TF over GST control) with ETV7.
With GTCCGC, the binding signal with ELK4 is 1.09 fold enrichment (6-mer frequency, TF over GST control); with ELF3 it was 1.01 fold enrichment (6-mer frequency, TF over GST control); with SPDEF it was 1.07 fold enrichment (6-mer frequency, TF over GST control).
With AGTGGT, the binding signal with ELK4 was 1.1 fold enrichment (6-mer frequency, TF over GST control); with ELF3, 1.01 fold enrichment (6-mer frequency, TF over GST control); in the assay with ETV7, 1.14 fold enrichment (6-mer frequency, TF over GST control).
Take AGTGTA: in the assay with ETV7, the binding signal is 1.1 fold enrichment (6-mer frequency, TF over GST control).
In the case of ACTAGG, the binding signal is 1.03 fold enrichment (6-mer frequency, TF over GST control) with ELK4; 1.28 fold enrichment (6-mer frequency, TF over GST control) with ETV2; 1.1 fold enrichment (6-mer frequency, TF over GST control) with SPDEF.
Take ACTGTA: the binding signal with ELK4 is 1.08 fold enrichment (6-mer frequency, TF over GST control); with ETV2, 1.17 fold enrichment (6-mer frequency, TF over GST control); with SPDEF, 1.02 fold enrichment (6-mer frequency, TF over GST control).
TGGGTA: the binding signal with ELK4 is 1.02 fold enrichment (6-mer frequency, TF over GST control); with ETV2, 1.14 fold enrichment (6-mer frequency, TF over GST control); with ELF3 it was 1.1 fold enrichment (6-mer frequency, TF over GST control); with ETV7, 1.01 fold enrichment (6-mer frequency, TF over GST control).
AGTAAC: in the assay with ETV2, the binding signal is 1.05 fold enrichment (6-mer frequency, TF over GST control).
In the case of CCCGGT, the binding signal was 1.13 fold enrichment (6-mer frequency, TF over GST control) with ELK4; 1.06 fold enrichment (6-mer frequency, TF over GST control) with ELF3; 1.11 fold enrichment (6-mer frequency, TF over GST control) in the assay with SPDEF; 1.01 fold enrichment (6-mer frequency, TF over GST control) in the assay with ETV7.
TGGTGG: the binding signal is 1.04 fold enrichment (6-mer frequency, TF over GST control) in the assay with ELK4; 1.03 fold enrichment (6-mer frequency, TF over GST control) in the assay with ETV2; 1.02 fold enrichment (6-mer frequency, TF over GST control) in the assay with SPDEF; 1.09 fold enrichment (6-mer frequency, TF over GST control) in the assay with ETV7.
